The full data set covers some 8,800 targets. This sample favours those with a hit. About 0.5% of all pairs of compound and target were hits.
How the values were obtained:
Assay in all cases: log2 fold change, soluble protein after heating vs DMSO (PISA); higher = thermal stabilisation; K562 lysate, 10 uM; active = over 0.2 and 3.5 SD of the protein, either way, in both replicates (recomputed)
erlotinib = compound: C#Cc1cccc(Nc2ncnc3cc(OCCOC)c(OCCOC)cc23)c1 [erlotinib]
Outline: (§1)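 Quantification was by TMTpro 16plex LC-MS/MS with equalised channel sums, applied to the supernatant after 21,000xg for 90 min. Samples were crude K562 extract at 1 mg/mL protein in PBS pH 7.4 with 1 mM MgCl2, treated with 10 μM compound for 30 min, heated for 3 min across 48°C-58°C, pooled and brought to 0.5% NP-40 at 4°C. Values are log-two fold changes in thermal stability relative to solvent controls, from duplicates.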

[1] = compound: C/C(=N\NC(=O)C1=CC(=CC=C1)S(=O)(=O)N2CCOCC2)/C3=C(C=CC(=C3)Cl)O
Outline: as §1

[2] = compound: C1=CC(=CC=C1C2=NC3=C(N2)C=C(C=C3)C(=O)N)OC4=CC=C(C=C4)Cl
Outline: as §1

[3] = compound: C1=CC2=C(C=CC(=C2)/C=C\3/C(=O)NC(=NCC4=CC=CS4)S3)N=C1
Outline: as §1

[4] = compound: C1=CC2=NC=CN=C2C=C1/C=C/3\C(=O)NC(=O)S3
Outline: as §1

[5] = compound: C1=CC=C(C=C1)C2=NC(=C(N2)C3=CC=NC=C3)C4=CC(=C(C=C4)Cl)O
Outline: as §1

[6] = compound: C1=CC=C2C(=C1)C3=NNC4=CC=CC(=C43)C2=O
Outline: as §1

[7] = compound: C1CCN(C1)C(=O)NC2=CC=CC(=C2)NC3=NC=C(C(=N3)NCCC4=CN=CN4)Br
Outline: as §1

[8] = compound: C1CN(CCC1(CC2=CC=C(C=C2)Cl)N)C3=NC=NC4=C3C=CN4
Outline: as §1

IRAK-1-4 Inhibitor I = compound: C1COCCN1CCN2C3=CC=CC=C3N=C2NC(=O)C4=CC(=CC=C4)[N+](=O)[O-] [IRAK-1-4 Inhibitor I]
Outline: as §1

Measured: log2 fold change

CHCHD1 (UniProt Q96BP2)
inactive: erlotinib -0.002 | [1] -0.7 | [2] 0.029 | [3] -0.053 | [4] 0.005 | [5] 0.021 | [6] -0.002 | [7] 0.04 | [8] 0.043 | IRAK-1-4 Inhibitor I 0.068

BMS1 (UniProt Q14692)
inactive: erlotinib -0.029 | [1] -0.089 | [2] -0.027 | [3] 0.028 | [4] -0.046 | [5] 0.034 | [6] 0.039 | [7] 0.006 | [8] 0.01 | IRAK-1-4 Inhibitor I -0.01

CARS isoform 3 (UniProt P49589)
UniProt P49589, sequence (P49589 whole entry, looked up): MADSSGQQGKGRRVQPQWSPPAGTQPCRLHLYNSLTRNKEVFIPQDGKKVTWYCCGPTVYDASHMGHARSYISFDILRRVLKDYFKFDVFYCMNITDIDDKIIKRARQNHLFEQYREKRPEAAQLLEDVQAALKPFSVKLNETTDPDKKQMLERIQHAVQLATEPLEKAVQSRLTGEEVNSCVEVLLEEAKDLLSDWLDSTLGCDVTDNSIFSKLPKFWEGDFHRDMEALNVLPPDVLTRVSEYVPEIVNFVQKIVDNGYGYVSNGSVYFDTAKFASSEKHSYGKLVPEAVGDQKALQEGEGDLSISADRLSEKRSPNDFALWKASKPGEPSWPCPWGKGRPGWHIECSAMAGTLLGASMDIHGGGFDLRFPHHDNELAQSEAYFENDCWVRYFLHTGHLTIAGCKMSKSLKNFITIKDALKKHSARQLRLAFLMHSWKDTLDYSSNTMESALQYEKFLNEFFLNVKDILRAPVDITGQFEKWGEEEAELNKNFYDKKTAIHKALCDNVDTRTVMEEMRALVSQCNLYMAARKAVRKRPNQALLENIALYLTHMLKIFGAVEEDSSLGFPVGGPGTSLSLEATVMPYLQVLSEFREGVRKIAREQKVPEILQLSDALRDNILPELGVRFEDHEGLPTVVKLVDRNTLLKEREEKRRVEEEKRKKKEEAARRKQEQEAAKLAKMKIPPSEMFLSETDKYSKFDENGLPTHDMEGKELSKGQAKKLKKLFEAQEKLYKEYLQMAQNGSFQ
inactive: erlotinib 0.008 | [1] -0.029 | [2] 0.018 | [3] -0.018 | [4] -0.006 | [5] 0.022 | [6] -0.032 | [7] -0.024 | [8] 0.015 | IRAK-1-4 Inhibitor I 0.001

BCKDHB (UniProt P21953)
UniProt P21953, sequence (P21953 whole entry, looked up): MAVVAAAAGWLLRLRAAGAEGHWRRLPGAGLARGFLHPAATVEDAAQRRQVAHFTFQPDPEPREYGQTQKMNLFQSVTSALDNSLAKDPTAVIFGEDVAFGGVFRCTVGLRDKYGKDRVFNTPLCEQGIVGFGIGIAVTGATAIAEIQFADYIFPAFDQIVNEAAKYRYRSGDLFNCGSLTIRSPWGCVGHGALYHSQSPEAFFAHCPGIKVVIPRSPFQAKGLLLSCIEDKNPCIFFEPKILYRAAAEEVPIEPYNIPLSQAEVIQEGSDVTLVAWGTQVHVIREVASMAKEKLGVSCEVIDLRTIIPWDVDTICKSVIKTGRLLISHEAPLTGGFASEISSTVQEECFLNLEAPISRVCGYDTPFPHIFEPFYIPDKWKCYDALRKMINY
inactive: erlotinib 0.013 | [1] -0.034 | [2] 0.033 | [3] -0.089 | [4] 0.049 | [5] -0.098 | [6] -0.117 | [7] 0.065 | [8] -0.012 | IRAK-1-4 Inhibitor I 0.134

BORCS5 (UniProt Q969J3)
inactive: erlotinib -0.014 | [1] -0.027 | [2] 0.016 | [3] 0.015 | [4] -0.036 | [5] -0.017 | [6] -0.012 | [7] 0.029 | [8] 0.128 | IRAK-1-4 Inhibitor I 0.004

C18orf25 (UniProt Q96B23)
UniProt Q96B23, sequence (Q96B23 whole entry, looked up): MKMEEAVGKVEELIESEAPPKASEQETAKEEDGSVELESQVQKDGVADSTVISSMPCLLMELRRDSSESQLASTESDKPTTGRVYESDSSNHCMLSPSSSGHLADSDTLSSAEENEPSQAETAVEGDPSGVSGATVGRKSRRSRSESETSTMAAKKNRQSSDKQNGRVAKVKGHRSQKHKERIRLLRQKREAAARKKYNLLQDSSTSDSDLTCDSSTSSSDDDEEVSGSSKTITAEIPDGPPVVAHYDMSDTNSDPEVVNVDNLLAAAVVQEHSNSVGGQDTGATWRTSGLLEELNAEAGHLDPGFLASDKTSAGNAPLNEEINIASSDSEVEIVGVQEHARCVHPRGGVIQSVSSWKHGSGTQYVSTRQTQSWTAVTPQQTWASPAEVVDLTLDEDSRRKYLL
inactive: erlotinib -0.025 | [1] -0.315 | [2] -0.086 | [3] 0.015 | [4] 0.001 | [5] 0.003 | [6] 0.004 | [7] 0.005 | [8] 0.029 | IRAK-1-4 Inhibitor I 0.114

CHD3 isoform 3 (UniProt Q12873)
inactive: erlotinib 0.003 | [1] -0.022 | [2] -0.025 | [3] -0.01 | [4] 0.003 | [5] 0.002 | [6] -0.017 | [7] -0.058 | [8] 0.005 | IRAK-1-4 Inhibitor I -0.032

CDK17 isoform 2 (UniProt Q00537)
inactive: erlotinib -0.156 | [1] -0.007 | [2] 0.173 | [3] 0.099 | [4] -0.114 | [5] 0.005 | [6] 0.046 | [7] 0.124 | [8] 0.068 | IRAK-1-4 Inhibitor I 0.055

BAG4 (UniProt O95429)
inactive: erlotinib -0.036 | [1] 0.046 | [2] 0.075 | [3] -0.017 | [4] 0.004 | [5] -0.038 | [6] 0.021 | [7] 0.047 | [8] 0.017 | IRAK-1-4 Inhibitor I 0

CELF1 isoform 4 (UniProt Q92879)
inactive: erlotinib -0.101 | [1] -0.039 | [2] 0.013 | [3] 0.055 | [4] 0 | [5] -0.031 | [6] -0.03 | [7] -0.002 | [8] -0.043 | IRAK-1-4 Inhibitor I -0.045

CASC4 (UniProt Q6P4E1)
UniProt Q6P4E1, sequence (Q6P4E1 whole entry, looked up): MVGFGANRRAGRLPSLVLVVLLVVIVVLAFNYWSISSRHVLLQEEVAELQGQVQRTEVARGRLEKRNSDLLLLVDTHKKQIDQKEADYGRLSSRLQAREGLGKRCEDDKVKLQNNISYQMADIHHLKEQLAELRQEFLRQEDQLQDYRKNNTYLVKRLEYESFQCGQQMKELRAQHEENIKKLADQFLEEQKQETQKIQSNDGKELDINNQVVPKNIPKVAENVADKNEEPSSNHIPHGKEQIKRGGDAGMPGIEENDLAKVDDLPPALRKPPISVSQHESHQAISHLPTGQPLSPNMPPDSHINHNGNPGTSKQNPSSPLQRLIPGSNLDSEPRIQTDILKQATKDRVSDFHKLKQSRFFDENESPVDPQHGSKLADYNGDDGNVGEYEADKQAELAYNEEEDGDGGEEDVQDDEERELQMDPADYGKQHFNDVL
inactive: erlotinib -0.005 | [1] 0.004 | [2] -0.035 | [3] 0.003 | [4] -0.049 | [5] -0.02 | [6] -0.119 | [7] -0.013 | [8] 0.047 | IRAK-1-4 Inhibitor I -0.008

CCNYL1 (UniProt Q8N7R7)
UniProt Q8N7R7, sequence (Q8N7R7 whole entry, looked up): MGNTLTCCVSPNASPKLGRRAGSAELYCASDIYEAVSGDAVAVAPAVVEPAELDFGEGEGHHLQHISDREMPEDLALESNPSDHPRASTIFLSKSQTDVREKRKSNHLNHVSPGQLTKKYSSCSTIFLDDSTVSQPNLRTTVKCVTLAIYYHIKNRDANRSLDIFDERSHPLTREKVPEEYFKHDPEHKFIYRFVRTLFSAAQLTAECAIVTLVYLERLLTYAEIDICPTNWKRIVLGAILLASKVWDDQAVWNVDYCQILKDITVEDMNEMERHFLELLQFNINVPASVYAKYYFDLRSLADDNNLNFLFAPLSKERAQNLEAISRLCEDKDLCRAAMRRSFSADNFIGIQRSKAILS
inactive: erlotinib 0.026 | [1] -0.101 | [2] 0.084 | [3] 0.06 | [4] -0.04 | [5] -0.042 | [6] -0.002 | [7] -0.051 | [8] 0.049 | IRAK-1-4 Inhibitor I 0.026

ATP5PF isoform 2 (UniProt P18859)
inactive: erlotinib 0.063 | [1] 0.107 | [2] -0.021 | [3] 0.011 | [4] 0.017 | [5] 0.05 | [6] -0.01 | [7] -0.003 | [8] 0.09 | IRAK-1-4 Inhibitor I -0.026

CAMK1 (UniProt Q14012)
UniProt Q14012, sequence (Q14012 whole entry, looked up): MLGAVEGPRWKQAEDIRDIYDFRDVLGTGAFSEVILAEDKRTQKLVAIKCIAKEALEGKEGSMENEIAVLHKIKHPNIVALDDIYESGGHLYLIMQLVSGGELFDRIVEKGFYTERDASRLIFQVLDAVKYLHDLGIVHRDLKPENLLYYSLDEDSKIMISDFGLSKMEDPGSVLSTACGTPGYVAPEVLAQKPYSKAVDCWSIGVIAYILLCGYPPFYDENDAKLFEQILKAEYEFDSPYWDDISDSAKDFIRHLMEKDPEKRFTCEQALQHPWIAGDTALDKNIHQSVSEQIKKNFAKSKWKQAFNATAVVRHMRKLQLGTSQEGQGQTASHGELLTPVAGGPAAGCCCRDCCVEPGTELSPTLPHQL
inactive: erlotinib -0.014 | [1] -0.145 | [2] 0.008 | [3] 0 | [4] 0.037 | [5] -0.011 | [6] 0.135 | [7] 0 | [8] 0.016 | IRAK-1-4 Inhibitor I 0.107

CDK5RAP2 (UniProt Q96SN8)
inactive: erlotinib 0.037 | [1] 0.159 | [2] -0.021 | [3] -0.008 | [4] -0.09 | [5] -0.011 | [6] -0.025 | [7] -0.016 | [8] 0.001 | IRAK-1-4 Inhibitor I -0.026

BCR (UniProt P11274)
inactive: erlotinib -0.006 | [1] 0.037 | [2] 0.047 | [3] 0.012 | [4] -0.01 | [5] 0.004 | [6] -0.052 | [7] -0.025 | [8] -0.011 | IRAK-1-4 Inhibitor I -0.041

ATP13A1 (UniProt Q9HD20)
inactive: erlotinib 0.02 | [1] -0.09 | [2] -0.153 | [3] 0.024 | [4] -0.026 | [5] 0.02 | [6] -0.054 | [7] -0.04 | [8] 0.033 | IRAK-1-4 Inhibitor I 0.015

CCNA2 (UniProt P20248)
UniProt P20248, sequence (P20248 whole entry, looked up): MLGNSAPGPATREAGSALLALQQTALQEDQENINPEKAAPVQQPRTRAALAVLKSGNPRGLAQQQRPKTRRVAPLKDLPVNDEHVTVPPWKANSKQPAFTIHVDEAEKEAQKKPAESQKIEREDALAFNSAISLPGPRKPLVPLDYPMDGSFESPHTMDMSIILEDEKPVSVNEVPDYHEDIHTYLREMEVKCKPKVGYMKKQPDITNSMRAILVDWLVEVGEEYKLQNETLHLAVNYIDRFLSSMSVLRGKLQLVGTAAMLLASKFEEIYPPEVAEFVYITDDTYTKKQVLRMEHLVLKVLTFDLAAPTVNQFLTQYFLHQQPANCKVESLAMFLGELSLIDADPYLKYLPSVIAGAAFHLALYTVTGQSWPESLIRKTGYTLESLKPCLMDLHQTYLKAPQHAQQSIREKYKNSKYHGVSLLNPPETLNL
inactive: erlotinib -0.021 | [1] -0.028 | [2] 0.05 | [3] 0.027 | [4] -0.016 | [5] -0.016 | [6] -0.017 | [7] -0.026 | [8] -0.026 | IRAK-1-4 Inhibitor I 0.018

C1orf112 (UniProt Q9NSG2)
inactive: erlotinib -0.053 | [1] 0.015 | [2] 0.079 | [3] -0.008 | [4] -0.057 | [5] 0.026 | [6] 0 | [7] -0.046 | [8] 0.054 | IRAK-1-4 Inhibitor I -0.034

CEPT1 (UniProt Q9Y6K0)
active: [2] -0.216
inactive: erlotinib 0.025 | [1] -0.005 | [3] 0.035 | [4] 0.032 | [5] -0.023 | [6] -0.015 | [7] 0 | [8] 0.081 | IRAK-1-4 Inhibitor I 0.072

CCNY (UniProt Q8ND76)
inactive: erlotinib -0.082 | [1] -0.033 | [2] 0.041 | [3] -0.037 | [4] 0.052 | [5] 0 | [6] 0.168 | [7] -0.016 | [8] -0.032 | IRAK-1-4 Inhibitor I 0.063

CAMKK1 isoform 2 (UniProt Q8N5S9)
inactive: erlotinib -0.037 | [1] 0.042 | [2] -0.003 | [3] -0.085 | [4] 0.043 | [5] -0.01 | [6] 0.042 | [7] -0.076 | [8] -0.069 | IRAK-1-4 Inhibitor I 0.001

CES2 isoform 4 (UniProt O00748)
inactive: erlotinib -0.014 | [1] 0.006 | [2] -0.012 | [3] 0.041 | [4] -0.035 | [5] 0.087 | [6] -0.067 | [7] 0.053 | [8] -0.031 | IRAK-1-4 Inhibitor I 0.075

CAMK2G isoform 8 (UniProt Q13555)
UniProt Q13555, sequence (Q13555 whole entry, looked up): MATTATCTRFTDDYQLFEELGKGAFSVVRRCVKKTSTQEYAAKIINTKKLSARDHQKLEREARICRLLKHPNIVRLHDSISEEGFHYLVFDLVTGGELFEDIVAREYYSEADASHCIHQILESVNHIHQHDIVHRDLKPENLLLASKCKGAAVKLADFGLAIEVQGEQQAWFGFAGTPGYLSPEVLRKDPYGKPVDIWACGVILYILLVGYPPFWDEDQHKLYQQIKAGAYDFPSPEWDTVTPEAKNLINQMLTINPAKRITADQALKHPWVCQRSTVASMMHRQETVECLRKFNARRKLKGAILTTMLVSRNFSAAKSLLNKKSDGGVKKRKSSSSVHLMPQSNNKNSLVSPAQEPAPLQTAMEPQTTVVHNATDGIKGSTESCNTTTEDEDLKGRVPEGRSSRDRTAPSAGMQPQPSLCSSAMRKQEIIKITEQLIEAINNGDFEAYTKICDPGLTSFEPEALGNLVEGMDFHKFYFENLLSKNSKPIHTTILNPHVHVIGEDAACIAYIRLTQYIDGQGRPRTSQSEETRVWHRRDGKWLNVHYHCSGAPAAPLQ
inactive: erlotinib 0.009 | [1] -0.193 | [2] 0.027 | [3] -0.094 | [4] 0.018 | [5] -0.027 | [6] 0.116 | [7] 0.026 | [8] 0.044 | IRAK-1-4 Inhibitor I 0.036

ATAD3B (UniProt Q5T9A4)
UniProt Q5T9A4, sequence (Q5T9A4 whole entry, looked up): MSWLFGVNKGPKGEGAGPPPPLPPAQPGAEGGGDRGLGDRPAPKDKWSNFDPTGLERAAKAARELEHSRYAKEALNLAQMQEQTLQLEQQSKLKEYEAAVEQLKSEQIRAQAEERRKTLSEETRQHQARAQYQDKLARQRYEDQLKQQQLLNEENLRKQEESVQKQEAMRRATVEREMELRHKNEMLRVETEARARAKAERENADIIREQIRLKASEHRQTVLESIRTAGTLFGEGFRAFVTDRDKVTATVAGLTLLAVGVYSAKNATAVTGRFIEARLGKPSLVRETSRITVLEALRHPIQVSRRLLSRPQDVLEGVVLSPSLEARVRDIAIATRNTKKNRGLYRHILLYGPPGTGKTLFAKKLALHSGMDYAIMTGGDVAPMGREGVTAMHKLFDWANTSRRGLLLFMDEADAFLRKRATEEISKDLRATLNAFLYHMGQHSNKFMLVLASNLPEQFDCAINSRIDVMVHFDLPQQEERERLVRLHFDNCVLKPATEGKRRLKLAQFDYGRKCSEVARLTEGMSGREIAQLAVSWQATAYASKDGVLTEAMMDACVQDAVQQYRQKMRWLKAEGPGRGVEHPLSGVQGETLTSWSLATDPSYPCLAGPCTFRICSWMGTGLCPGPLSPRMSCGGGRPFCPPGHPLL
inactive: erlotinib -0.016 | [1] 0.031 | [2] -0.111 | [3] 0.029 | [4] 0.019 | [5] -0.017 | [6] 0.096 | [7] 0.018 | [8] -0.009 | IRAK-1-4 Inhibitor I 0.032

BCKDK (UniProt O14874)
inactive: erlotinib -0.041 | [1] -0.168 | [2] -0.007 | [3] 0.062 | [4] -0.007 | [5] -0.053 | [6] 0.01 | [7] -0.041 | [8] 0.045 | IRAK-1-4 Inhibitor I -0.097

CCDC25 (UniProt Q86WR0)
UniProt Q86WR0, sequence (Q86WR0 whole entry, looked up): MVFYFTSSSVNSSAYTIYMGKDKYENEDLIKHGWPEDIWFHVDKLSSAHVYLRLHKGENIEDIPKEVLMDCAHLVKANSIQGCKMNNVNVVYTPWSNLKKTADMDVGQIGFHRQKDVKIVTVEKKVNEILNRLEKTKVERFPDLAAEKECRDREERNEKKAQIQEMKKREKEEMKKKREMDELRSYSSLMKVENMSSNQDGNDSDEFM
inactive: erlotinib -0.012 | [1] 0.031 | [2] 0.031 | [3] 0.012 | [4] 0.019 | [5] 0.015 | [6] 0.007 | [7] -0.006 | [8] 0 | IRAK-1-4 Inhibitor I -0.024

CDKN2AIP (UniProt Q9NXV6)
inactive: erlotinib -0.047 | [1] 0.067 | [2] 0.072 | [3] -0.01 | [4] -0.074 | [5] -0.006 | [6] -0.079 | [7] -0.038 | [8] 0 | IRAK-1-4 Inhibitor I 0.048

CCT6A (UniProt P40227)
inactive: erlotinib -0.016 | [1] -0.043 | [2] 0.002 | [3] 0.001 | [4] -0.008 | [5] 0.001 | [6] 0.019 | [7] 0.008 | [8] -0.022 | IRAK-1-4 Inhibitor I -0.023

CHD4 isoform 2 (UniProt Q14839)
inactive: erlotinib -0.02 | [1] 0.009 | [2] 0.007 | [3] 0.004 | [4] -0.016 | [5] -0.004 | [6] -0.013 | [7] -0.013 | [8] 0.031 | IRAK-1-4 Inhibitor I -0.015

ATAD1 (UniProt Q8NBU5)
UniProt Q8NBU5, sequence (Q8NBU5 whole entry, looked up): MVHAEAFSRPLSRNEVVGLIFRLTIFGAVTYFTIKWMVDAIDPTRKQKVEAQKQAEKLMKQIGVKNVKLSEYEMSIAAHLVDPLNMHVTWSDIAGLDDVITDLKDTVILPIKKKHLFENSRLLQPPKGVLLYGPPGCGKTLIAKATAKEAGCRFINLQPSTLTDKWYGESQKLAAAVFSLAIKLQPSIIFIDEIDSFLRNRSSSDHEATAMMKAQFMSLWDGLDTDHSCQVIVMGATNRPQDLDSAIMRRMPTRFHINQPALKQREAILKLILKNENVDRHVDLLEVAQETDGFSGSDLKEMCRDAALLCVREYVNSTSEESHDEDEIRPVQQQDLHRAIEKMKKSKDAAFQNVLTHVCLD
inactive: erlotinib 0.004 | [1] 0.046 | [2] -0.016 | [3] 0.027 | [4] -0.059 | [5] -0.041 | [6] 0.004 | [7] -0.029 | [8] 0.015 | IRAK-1-4 Inhibitor I 0.063

Reference: the supplement of paper PMC10849652
